# In PMC7862700, “An all-to-all approach to the identification of sequence-specific readers for epigenetic DNA modifications on cytosine”:
# Experiments:
# Assay in all cases: DAPPL (digital affinity profiling via proximity ligation, sequencing); 10 mM Tris-HCl pH 7.5, 50 mM NaCl, 1 mM DTT, 4% glycerol, room temperature, 30 min; GST-TFs on glutathione beads, 16-mer random dsDNA library, 0.1% formaldehyde crosslink after washing; high values mean tight binding
# FLI1 = target: T1, FLI1 (Homo sapiens, UniProt Q01543 1-452); details: protein: recombinant; tags: N-terminal GST; dsDNA, one strand shown
# T1 sequence: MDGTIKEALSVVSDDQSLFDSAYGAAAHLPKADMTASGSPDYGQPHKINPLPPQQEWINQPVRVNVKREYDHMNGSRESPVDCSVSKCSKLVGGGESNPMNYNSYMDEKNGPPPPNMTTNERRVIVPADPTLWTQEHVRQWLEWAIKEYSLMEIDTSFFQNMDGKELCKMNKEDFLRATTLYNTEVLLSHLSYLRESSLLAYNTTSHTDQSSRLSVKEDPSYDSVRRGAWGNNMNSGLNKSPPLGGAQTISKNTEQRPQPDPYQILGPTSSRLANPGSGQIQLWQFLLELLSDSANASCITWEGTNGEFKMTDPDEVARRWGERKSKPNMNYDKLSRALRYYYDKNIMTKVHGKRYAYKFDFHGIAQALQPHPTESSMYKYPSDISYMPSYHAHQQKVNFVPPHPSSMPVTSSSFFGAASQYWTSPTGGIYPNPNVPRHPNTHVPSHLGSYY
# Method in brief: (§1)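 Pools of DNA-barcoded human transcription factors, expressed in yeast as GST fusions on glutathione beads and combined with a tag-only sample, were incubated with 200 nmole of a 16-mer random double-stranded DNA library. Incubation took 30 min at room temperature in Tris/NaCl/DTT/glycerol buffer and was followed by washing, 0.1% formaldehyde crosslinking, proximity ligation (BsaI/T4 ligase, 1 h, 37 °C), PCR amplification and sequencing on an Illumina NextSeq500. Binding signal is the ratio of a hexamer's read frequency for a factor to its frequency for the tag-only sample.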
# ELK1 = target: T2, ELK1 (Homo sapiens, UniProt P19419 1-428); details: protein: recombinant; tags: N-terminal GST; dsDNA, one strand shown
# T2 sequence: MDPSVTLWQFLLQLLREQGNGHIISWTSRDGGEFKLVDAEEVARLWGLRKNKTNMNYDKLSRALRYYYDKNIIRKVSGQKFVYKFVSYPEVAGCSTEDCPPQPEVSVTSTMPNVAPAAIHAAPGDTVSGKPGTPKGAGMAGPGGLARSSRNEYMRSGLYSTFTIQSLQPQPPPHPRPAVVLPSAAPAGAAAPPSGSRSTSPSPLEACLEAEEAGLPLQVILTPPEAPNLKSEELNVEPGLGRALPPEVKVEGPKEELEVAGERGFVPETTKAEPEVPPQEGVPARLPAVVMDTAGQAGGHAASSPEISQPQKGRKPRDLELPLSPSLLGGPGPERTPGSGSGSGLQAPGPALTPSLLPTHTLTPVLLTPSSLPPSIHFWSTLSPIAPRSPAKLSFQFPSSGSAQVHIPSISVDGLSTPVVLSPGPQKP
# Method in brief: as §1
# GABPA = target: T3, GABPA (Homo sapiens, UniProt Q06546 1-454); details: protein: recombinant; tags: N-terminal GST; dsDNA, one strand shown
# T3 sequence: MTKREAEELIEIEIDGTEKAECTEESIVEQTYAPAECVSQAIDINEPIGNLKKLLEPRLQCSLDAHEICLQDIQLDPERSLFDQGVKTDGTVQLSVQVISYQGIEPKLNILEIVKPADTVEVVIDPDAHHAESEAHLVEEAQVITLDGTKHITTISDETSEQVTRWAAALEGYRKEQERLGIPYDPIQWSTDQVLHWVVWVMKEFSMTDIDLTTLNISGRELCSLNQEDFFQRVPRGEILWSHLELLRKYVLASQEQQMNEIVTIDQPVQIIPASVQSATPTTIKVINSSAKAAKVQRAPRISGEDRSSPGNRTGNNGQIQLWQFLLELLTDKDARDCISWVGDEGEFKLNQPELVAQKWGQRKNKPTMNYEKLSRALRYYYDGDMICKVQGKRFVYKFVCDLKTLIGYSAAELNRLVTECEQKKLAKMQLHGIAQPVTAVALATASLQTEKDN
# Method in brief: as §1
# ERG = target: T4, ERG (Homo sapiens, UniProt P11308 1-479); details: protein: recombinant; tags: N-terminal GST; dsDNA, one strand shown
# T4 sequence: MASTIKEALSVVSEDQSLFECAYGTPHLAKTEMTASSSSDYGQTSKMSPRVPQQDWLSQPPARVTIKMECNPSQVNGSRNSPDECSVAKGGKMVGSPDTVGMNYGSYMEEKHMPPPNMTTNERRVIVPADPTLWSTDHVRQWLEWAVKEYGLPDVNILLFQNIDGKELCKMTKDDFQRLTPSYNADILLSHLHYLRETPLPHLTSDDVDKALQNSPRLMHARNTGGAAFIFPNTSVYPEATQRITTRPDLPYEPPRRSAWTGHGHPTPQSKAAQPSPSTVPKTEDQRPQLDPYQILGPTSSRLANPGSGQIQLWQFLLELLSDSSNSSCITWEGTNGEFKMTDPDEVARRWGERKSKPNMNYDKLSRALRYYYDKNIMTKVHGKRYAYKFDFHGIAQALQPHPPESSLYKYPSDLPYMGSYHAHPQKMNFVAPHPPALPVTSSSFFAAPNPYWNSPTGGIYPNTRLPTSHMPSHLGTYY
# Method in brief: as §1
# ELF1 = ELF1 (Homo sapiens, UniProt P32519 1-619); details: protein: recombinant; tags: N-terminal GST; dsDNA, one strand shown
# Method in brief: as §1
# EHF = target: T5, EHF (Homo sapiens, UniProt Q9NZC4 1-300); details: protein: recombinant; tags: N-terminal GST; dsDNA, one strand shown
# T5 sequence: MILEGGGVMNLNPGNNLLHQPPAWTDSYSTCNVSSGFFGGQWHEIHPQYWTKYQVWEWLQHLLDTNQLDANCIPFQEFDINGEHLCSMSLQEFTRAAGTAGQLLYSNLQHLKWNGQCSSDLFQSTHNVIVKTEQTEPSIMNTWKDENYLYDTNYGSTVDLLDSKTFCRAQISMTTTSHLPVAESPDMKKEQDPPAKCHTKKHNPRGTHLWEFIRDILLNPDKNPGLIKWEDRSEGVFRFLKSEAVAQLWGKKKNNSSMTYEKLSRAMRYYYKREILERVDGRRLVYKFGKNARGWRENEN
# Method in brief: as §1
# SPI1 = SPI1 (Homo sapiens, UniProt P17947 1-270); details: protein: recombinant; tags: N-terminal GST; dsDNA, one strand shown
# Method in brief: as §1
# SPIB = SPIB (Homo sapiens, UniProt Q01892 1-262); details: protein: recombinant; tags: N-terminal GST; dsDNA, one strand shown
# Method in brief: as §1
# ELK3 = target: T6, ELK3 (Homo sapiens, UniProt P41970 1-407); details: protein: recombinant; tags: N-terminal GST; dsDNA, one strand shown
# T6 sequence: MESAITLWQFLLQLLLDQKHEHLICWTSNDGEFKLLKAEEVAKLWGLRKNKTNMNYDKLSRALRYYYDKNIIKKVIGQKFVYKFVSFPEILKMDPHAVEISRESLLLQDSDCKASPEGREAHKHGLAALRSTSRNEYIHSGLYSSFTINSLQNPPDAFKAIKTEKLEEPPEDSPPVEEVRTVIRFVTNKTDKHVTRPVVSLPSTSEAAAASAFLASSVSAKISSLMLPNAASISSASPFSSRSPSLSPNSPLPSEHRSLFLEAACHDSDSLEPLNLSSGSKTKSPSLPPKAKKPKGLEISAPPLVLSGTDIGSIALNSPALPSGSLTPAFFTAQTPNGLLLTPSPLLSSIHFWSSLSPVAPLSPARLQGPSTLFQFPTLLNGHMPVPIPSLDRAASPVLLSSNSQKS
# Method in brief: as §1
# FEV = target: T7, FEV (Homo sapiens, UniProt Q99581 1-238); details: protein: recombinant; tags: N-terminal GST; dsDNA, one strand shown
# T7 sequence: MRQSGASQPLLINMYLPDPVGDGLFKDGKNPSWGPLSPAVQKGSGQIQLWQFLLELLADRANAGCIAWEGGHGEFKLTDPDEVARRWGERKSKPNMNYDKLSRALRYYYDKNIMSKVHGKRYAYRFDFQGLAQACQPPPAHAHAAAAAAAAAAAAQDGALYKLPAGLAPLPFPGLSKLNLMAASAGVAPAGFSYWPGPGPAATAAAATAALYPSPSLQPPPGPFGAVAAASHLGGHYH
# Method in brief: as §1
# ETV5 = ETV5 (Homo sapiens, UniProt P41161 1-510); details: protein: recombinant; tags: N-terminal GST; dsDNA, one strand shown
# Method in brief: as §1
# HSF1 = HSF1 (Homo sapiens, UniProt Q00613 1-529); details: protein: recombinant; tags: N-terminal GST; chain copies: 3; dsDNA, one strand shown
# Method in brief: as §1
# SPIC = target: T8, SPIC (Homo sapiens, UniProt Q8N5J4 1-248); details: protein: recombinant; tags: N-terminal GST; dsDNA, one strand shown
# T8 sequence: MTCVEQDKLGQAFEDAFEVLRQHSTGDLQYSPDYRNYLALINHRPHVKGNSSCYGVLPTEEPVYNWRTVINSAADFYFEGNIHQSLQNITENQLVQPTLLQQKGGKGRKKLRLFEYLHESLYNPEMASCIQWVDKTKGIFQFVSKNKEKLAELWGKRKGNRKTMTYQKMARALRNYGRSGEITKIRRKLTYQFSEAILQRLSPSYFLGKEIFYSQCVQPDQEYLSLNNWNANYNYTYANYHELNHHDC
# Method in brief: as §1
# ELF4 = ELF4 (Homo sapiens, UniProt Q99607 1-663); details: protein: recombinant; tags: N-terminal GST; dsDNA, one strand shown
# Method in brief: as §1
# ELK4 = target: T9, ELK4 (Homo sapiens, UniProt P28324-2 1-405); details: protein: recombinant; tags: N-terminal GST; dsDNA, one strand shown
# T9 sequence: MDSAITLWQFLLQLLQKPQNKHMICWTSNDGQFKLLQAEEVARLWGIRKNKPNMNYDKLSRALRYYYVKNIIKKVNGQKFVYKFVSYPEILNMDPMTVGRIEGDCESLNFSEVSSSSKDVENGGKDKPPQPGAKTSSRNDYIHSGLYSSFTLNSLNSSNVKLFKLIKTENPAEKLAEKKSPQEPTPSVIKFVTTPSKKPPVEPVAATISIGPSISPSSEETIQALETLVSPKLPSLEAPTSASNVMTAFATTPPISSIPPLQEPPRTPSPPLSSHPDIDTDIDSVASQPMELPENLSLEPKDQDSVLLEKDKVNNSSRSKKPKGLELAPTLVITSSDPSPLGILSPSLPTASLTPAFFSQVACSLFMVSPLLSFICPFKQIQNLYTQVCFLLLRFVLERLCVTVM
# Method in brief: as §1
# ETV2 = target: T10, ETV2 (Homo sapiens, UniProt O00321 1-342); details: protein: recombinant; tags: N-terminal GST; dsDNA, one strand shown
# T10 sequence: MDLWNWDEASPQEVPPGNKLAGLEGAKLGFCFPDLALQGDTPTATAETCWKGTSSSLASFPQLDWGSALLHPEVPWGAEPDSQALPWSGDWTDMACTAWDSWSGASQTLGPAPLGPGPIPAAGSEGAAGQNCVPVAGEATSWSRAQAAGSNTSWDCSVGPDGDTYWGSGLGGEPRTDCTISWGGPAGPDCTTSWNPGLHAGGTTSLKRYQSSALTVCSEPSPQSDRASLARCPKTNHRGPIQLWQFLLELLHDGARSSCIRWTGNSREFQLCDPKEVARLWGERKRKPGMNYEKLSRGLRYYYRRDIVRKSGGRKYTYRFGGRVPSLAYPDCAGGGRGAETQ
# Method in brief: as §1
# ELF3 = target: T11, ELF3 (Homo sapiens, UniProt P78545 1-371); details: protein: recombinant; tags: N-terminal GST; dsDNA, one strand shown
# T11 sequence: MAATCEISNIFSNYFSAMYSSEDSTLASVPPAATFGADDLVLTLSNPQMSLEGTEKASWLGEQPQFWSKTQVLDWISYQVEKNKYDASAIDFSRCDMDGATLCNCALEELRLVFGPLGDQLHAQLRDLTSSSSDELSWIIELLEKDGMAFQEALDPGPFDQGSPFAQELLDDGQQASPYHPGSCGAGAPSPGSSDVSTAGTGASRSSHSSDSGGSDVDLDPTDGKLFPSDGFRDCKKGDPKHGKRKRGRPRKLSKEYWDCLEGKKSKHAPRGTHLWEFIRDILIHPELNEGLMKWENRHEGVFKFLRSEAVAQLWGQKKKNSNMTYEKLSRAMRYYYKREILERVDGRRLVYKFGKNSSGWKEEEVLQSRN
# Method in brief: as §1
# CRX = CRX (Homo sapiens, UniProt O43186 1-299); details: protein: recombinant; tags: N-terminal GST; dsDNA, one strand shown
# Method in brief: as §1
# ETV1 = ETV1 (Homo sapiens, UniProt P50549 1-477); details: protein: recombinant; tags: N-terminal GST; dsDNA, one strand shown
# Method in brief: as §1
# Chain of ELF1 (P32519 whole entry): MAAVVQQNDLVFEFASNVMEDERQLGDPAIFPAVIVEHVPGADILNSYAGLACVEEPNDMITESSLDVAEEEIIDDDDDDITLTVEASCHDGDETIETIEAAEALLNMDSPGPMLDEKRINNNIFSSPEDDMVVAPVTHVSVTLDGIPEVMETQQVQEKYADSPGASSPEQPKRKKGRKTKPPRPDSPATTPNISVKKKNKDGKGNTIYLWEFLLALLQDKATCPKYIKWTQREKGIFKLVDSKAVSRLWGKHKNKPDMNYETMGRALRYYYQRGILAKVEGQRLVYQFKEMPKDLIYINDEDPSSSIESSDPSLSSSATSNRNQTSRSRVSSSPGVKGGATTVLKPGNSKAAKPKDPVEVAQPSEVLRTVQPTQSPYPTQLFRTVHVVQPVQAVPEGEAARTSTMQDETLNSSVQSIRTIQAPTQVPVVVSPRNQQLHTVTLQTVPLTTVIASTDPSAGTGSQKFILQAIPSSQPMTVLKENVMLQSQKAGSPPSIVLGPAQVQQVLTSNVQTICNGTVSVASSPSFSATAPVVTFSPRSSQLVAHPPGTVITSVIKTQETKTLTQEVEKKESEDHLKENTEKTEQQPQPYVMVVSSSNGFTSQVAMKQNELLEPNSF
# Chain of ETV5 (P41161 whole entry): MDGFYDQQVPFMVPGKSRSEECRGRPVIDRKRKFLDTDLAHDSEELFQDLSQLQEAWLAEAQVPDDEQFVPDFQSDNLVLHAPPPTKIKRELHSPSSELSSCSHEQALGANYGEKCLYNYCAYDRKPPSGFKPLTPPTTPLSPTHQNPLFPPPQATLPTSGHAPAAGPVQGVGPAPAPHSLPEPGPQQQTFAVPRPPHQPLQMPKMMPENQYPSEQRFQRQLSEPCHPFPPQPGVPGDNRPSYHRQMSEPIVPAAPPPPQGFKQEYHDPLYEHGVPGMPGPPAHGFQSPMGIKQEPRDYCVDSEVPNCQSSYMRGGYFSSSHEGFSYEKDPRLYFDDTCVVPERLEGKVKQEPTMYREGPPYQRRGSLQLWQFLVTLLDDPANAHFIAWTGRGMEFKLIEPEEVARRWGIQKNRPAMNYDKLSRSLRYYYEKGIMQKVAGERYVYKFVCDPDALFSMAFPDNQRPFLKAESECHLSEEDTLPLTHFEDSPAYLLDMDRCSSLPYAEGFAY
# Chain of ETV1 (P50549 whole entry): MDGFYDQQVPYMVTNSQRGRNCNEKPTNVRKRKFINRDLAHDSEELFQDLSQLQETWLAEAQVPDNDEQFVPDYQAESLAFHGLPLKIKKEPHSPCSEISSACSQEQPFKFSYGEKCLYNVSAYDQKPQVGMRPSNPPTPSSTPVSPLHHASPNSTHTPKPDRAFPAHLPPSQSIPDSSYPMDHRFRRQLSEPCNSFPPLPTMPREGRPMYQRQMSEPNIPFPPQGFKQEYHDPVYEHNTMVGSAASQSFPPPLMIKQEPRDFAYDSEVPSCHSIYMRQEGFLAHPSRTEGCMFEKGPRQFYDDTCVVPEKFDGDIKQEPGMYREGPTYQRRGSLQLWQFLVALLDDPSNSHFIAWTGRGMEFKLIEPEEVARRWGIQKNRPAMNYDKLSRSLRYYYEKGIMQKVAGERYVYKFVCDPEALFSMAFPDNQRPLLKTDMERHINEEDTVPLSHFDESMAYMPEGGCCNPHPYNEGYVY
# Chain of ELF4 (Q99607 whole entry): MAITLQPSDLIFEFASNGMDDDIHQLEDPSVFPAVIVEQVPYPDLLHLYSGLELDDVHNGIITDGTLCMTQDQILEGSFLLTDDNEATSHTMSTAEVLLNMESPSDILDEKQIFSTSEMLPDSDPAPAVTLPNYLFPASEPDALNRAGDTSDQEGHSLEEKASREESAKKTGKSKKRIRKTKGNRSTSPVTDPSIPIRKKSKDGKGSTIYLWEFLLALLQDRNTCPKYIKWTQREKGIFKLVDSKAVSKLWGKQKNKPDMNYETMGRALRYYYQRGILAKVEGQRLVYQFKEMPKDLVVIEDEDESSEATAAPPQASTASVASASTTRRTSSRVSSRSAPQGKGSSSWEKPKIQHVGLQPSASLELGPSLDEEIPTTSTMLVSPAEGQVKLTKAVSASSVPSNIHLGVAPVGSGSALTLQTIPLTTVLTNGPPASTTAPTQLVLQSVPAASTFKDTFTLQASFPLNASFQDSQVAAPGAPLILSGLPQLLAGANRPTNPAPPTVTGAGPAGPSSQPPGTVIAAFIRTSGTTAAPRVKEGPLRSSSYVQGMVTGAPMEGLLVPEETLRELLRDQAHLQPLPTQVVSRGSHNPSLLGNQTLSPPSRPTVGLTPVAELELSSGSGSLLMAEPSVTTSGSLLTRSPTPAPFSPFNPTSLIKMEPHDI
# Chain of HSF1 (Q00613 whole entry): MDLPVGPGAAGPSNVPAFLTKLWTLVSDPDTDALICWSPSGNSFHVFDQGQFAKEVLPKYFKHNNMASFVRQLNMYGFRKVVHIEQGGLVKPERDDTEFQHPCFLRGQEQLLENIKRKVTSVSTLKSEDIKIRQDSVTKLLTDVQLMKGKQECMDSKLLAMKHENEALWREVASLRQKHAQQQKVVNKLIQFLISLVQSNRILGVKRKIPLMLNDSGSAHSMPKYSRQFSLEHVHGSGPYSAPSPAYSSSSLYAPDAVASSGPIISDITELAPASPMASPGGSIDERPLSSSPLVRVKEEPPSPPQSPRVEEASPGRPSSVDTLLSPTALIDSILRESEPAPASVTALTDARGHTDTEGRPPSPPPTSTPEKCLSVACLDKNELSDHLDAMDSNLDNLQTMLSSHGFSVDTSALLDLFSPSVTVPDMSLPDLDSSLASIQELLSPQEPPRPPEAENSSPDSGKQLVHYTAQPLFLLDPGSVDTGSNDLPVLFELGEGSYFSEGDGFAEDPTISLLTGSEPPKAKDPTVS
# Chain of SPIB (Q01892 whole entry): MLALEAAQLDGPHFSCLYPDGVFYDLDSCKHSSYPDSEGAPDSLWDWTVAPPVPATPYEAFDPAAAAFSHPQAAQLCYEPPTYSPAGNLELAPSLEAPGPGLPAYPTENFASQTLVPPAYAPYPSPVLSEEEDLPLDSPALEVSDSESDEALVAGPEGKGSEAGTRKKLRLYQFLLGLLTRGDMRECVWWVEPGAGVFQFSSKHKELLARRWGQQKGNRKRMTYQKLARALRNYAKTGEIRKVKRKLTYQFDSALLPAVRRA
# Chain of CRX (O43186 whole entry): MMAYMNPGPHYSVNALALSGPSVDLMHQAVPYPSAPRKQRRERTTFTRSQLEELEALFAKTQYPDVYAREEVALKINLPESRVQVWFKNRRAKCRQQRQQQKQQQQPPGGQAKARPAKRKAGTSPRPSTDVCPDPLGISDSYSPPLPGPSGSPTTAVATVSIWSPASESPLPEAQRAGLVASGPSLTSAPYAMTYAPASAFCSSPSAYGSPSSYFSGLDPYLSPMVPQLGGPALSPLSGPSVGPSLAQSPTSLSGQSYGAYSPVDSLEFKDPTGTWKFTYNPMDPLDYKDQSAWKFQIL
sequence,measurement,setting,value
AATTCT,binding signal,FLI1,"1.4 fold enrichment (6-mer frequency, TF over GST control)"
same,binding signal,ELK1,"1.22 fold enrichment (6-mer frequency, TF over GST control)"
same,binding signal,GABPA,"1.38 fold enrichment (6-mer frequency, TF over GST control)"
same,binding signal,ERG,"1.31 fold enrichment (6-mer frequency, TF over GST control)"
same,binding signal,ELF1,"1.32 fold enrichment (6-mer frequency, TF over GST control)"
same,binding signal,EHF,"1.28 fold enrichment (6-mer frequency, TF over GST control)"
same,binding signal,SPI1,"1.27 fold enrichment (6-mer frequency, TF over GST control)"
same,binding signal,SPIB,"1.39 fold enrichment (6-mer frequency, TF over GST control)"
same,binding signal,ELK3,"1.38 fold enrichment (6-mer frequency, TF over GST control)"
same,binding signal,FEV,"1.29 fold enrichment (6-mer frequency, TF over GST control)"
same,binding signal,ETV5,"1.28 fold enrichment (6-mer frequency, TF over GST control)"
same,binding signal,HSF1,"2.25 fold enrichment (6-mer frequency, TF over GST control)"
same,binding signal,SPIC,"1.3 fold enrichment (6-mer frequency, TF over GST control)"
same,binding signal,ELF4,"1.33 fold enrichment (6-mer frequency, TF over GST control)"
same,binding signal,ELK4,"1.29 fold enrichment (6-mer frequency, TF over GST control)"
same,binding signal,ETV2,"1.4 fold enrichment (6-mer frequency, TF over GST control)"
same,binding signal,ELF3,"1.25 fold enrichment (6-mer frequency, TF over GST control)"
same,binding signal,CRX,"1.79 fold enrichment (6-mer frequency, TF over GST control)"
same,binding signal,ETV1,"1.32 fold enrichment (6-mer frequency, TF over GST control)"
